In all, about 33,000 sequences were measured (“E-score (-0.5 to 0.5)”: median about -0.053, highest 2% from about 0.37 on). The entries come from a sample that favours the highest values as a whole.
Target: Hap1 (UniProt P0CE41)
Assay: PBM E-score (8-mer binding enrichment) (E-score (-0.5 to 0.5)); higher = stronger / more preferred TF binding
Details: protein concentration: 200 nM; construct: GST-DNA-binding domain
Description: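 Universal 'all 10-mer' protein binding microarrays (Agilent AMADID 015681) probed with GST-tagged S. cerevisiae TFs (full-length or DBD) made by in vitro transcription/translation (PURExpress), about 100-200 nM. Bound TF was detected with fluorescent anti-GST. Each ungapped 8-mer (which stands for itself and its reverse complement) is scored by the PBM enrichment score (E-score), a modified Wilcoxon-Mann-Whitney statistic from -0.5 to +0.5, computed with the Universal PBM Analysis Suite. Scale: above 0.35 generally sequence-specific binding.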

UniProt P0CE41, sequence (P0CE41 whole entry): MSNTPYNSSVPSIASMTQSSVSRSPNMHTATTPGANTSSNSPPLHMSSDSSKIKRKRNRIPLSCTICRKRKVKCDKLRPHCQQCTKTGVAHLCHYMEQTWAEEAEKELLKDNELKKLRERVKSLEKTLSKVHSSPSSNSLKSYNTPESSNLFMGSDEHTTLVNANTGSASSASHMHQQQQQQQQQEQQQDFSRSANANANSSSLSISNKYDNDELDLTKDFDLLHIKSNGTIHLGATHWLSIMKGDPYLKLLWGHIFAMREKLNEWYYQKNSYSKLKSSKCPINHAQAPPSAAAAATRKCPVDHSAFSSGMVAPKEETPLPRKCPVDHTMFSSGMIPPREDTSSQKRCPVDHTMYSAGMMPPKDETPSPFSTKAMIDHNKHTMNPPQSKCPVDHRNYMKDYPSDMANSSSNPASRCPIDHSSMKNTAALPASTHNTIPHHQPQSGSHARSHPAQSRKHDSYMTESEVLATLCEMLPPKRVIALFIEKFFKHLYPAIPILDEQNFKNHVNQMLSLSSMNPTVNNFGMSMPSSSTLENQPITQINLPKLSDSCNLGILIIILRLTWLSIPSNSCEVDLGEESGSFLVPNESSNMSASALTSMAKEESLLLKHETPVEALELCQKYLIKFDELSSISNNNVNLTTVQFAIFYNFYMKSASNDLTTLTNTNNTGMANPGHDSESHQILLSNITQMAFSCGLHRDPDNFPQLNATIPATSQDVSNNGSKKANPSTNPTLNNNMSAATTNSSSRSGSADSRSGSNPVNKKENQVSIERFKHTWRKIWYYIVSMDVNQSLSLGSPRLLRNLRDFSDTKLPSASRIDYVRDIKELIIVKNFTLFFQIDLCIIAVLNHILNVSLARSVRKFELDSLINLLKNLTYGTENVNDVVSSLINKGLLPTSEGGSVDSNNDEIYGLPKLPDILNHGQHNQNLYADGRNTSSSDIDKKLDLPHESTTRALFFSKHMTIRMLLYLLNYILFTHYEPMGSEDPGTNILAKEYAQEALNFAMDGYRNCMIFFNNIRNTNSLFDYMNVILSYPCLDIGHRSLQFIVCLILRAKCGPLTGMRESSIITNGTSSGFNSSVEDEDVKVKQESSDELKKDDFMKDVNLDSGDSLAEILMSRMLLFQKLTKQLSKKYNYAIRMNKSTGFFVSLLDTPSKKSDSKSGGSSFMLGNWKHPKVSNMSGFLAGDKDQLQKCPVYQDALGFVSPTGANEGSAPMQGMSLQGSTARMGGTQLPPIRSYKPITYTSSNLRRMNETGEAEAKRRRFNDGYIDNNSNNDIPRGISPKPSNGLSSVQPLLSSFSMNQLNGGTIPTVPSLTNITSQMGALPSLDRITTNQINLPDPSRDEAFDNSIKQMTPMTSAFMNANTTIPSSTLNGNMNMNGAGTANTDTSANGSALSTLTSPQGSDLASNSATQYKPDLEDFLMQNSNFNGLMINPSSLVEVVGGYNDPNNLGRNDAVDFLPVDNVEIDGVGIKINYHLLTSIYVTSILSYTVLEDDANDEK

Sequence	PBM E-score
CACCGGAG	0.341
ATAGCCCG	0.173
ACAGGAGA	-0.131
AGGTCCCA	-0.174
CCGGCAAC	0.373
ACGGAGAC	0.285
ACTGTGCG	-0.13
CTCGGAGC	0.322
AAACTCCA	-0.0578
CAAGTCCG	0.39
GGGTTTTA	0.288
TCCGAAAA	0.393
ATATCCTC	0.0211
ATAACTCC	0.4
CAGCGGAA	0.139
CGCCGGAC	0.409
CCGGATAG	0.316
AGGGATGG	0.00107
TGTCCAAA	-0.133
ACCCCCGG	0.368
ACCGACGG	0.38
ATCGGACC	0.4
ATCCGCCC	0.243
AAAGTGCT	-0.21
ACAATGAA	-0.165

Sequence	PBM E-score
GTGGCGGA	0.136
ACGTCTAC	-0.179
GGGCTATA	-0.0464
CTGGTTAC	-0.205
CTCCAAAC	-0.124
TGACAGAA	-0.247
AGAGTAGA	0.0496
CCCCCGGG	0.324
GCGTCACC	-0.0889
TGGATACA	-0.288
CGGACCCG	0.387
AGATATCG	0.315
TGCCGTAA	0.0155
TAGACCCA	-0.194
AAGCCCGT	0.232
GCAGTAGA	-0.3
CACCGCAC	0.0364
GGAACACA	-0.109
ACCCCCGC	0.217
CGCGTCAC	-0.174
CGGCGCCA	0.246
CCACTGAG	-0.235
CCGCGGAC	0.383
GTCCGTTA	0.444
TCTTTTCA	-0.162

Sequence	PBM E-score
ACGGAGAA	0.27
AGGCAATA	-0.181
AAGCCTAT	-0.101
ATCCCGGA	0.36
GGTGTTAC	0.0592
CACGCTAA	-0.0232
CTCCGAAA	0.41
CGTGAAAC	-0.0905
CGCCGAGC	0.364
CGCGATAC	0.17
CCTTGAAC	-0.1
AAACCACG	-0.0117
GCGGACCC	0.266
CATGGTGG	-0.137
CTGAGTTC	-0.0173
GAAAATCC	0.167
GACCTCTC	0.0308
AACGGAGA	0.357
AACCCTCA	-0.135
AATCATTC	-0.0493
CCGGTTAC	0.279
CGCCGAGA	0.37
CGGACTTA	0.488
ATCAGTAG	-0.276
ATCGGCCA	0.253

Sequence	PBM E-score
CACTCCGC	0.156
CACCCTAC	-0.27
CATCTCCG	0.435
AATCCCGC	0.257
AACGTCCC	-0.179
CAACTCCC	0.0886
ATGACCGG	0.276
AACCGATG	0.193
GCGGAAAA	0.286
CGTGTTTA	0.038
ATACCCGA	0.398
CCGCGGTA	0.303
AACGCCGG	0.397
TCCGGCGA	0.362
CCGGTCCC	0.323
ATATCTCC	0.437
CCCTCCGA	0.253
ATACTCCG	0.407
ACGGGCCG	0.29
CCGACCGG	0.428
CGGATTTC	0.426
CCAATGCA	-0.186
ATCCGAAC	0.355
ATTTCACA	-0.131
GCGATACA	0.0344

Sequence	PBM E-score
ACCCAGTA	-0.253
AGCGAACT	-0.137
ATCGGCGA	0.357
GCGACCGA	0.253
TCCAAGGA	0.0272
AGCCCCCG	0.185
GTCGGACA	0.347
AATTCCGC	0.336
CCGAAACC	0.298
ATTCGGCA	0.224
AGTCCCTC	-0.175
CGGAAGTC	0.305
CTATCGGA	0.452
GCGGAGCA	0.211
AACCGGTA	0.331
TACCGGAA	0.442
AACCAGCG	0.0362
GCCCGGGA	0.316
GCCGGACA	0.423
GATATGCA	0.0359
CGTTTGAA	-0.061
CCGGTCCA	0.237
CTCCGGGA	0.392
CCCGAAAG	0.298
GCGCCCGC	0.0873

Sequence	PBM E-score
AGATTCTG	-0.14
TCTTGTCA	-0.139
AATATCCC	0.109
CCGATAAG	0.431
CATTAACC	0.0537
GGTAACAA	0.13
TGTCCTAA	-0.338
CCGCAACG	0.216
CCTCTTTA	-0.303
AATCCGTC	0.232
GACGGAGA	0.318
CTATGAGA	-0.248
ACGCCGGC	0.405
ATTGACCC	-0.0115
CGACCAGA	0.0439
AGCCCGGC	0.272
TATTGCGA	0.0517
AGCCGGAC	0.409
GTCACGGA	0.371
GCCGGCGA	0.364
CATGTCCG	0.372
ACTAGTCA	-0.241
ATAAGCCG	0.3
CGGATGTC	0.35
AAGAAACA	0.00593

Sequence	PBM E-score
ATCCGGGC	0.364
AGAAAAAG	-0.0187
ATCGGGCA	0.238
GCTTGGGA	-0.149
CGGACGAG	0.387
CCGTTATC	0.385
TATGGTCA	-0.303
GGGCCGAA	0.311
TATCCCGA	0.221
GGTTAGCA	-0.0201
GTTTTAGA	0.00012
CAACAGAA	-0.227
GTGCGAGA	-0.179
AGGTGAAG	-0.184
CCGATAGC	0.372
AACCGGAT	0.286
CCGGAAGA	0.365
GACACGTA	-0.194
CGCGGGAG	0.0987
ACCGGGCT	0.334
GGTTTTAA	0.334
ACCGGCCA	0.284

From the supplement of paper PMC3334620
